The supplement of paper PMC10849652
Of roughly 7,900 targets only a part is listed; those with a hit were picked by preference. About 0.6% of all pairs of compound and target were hits.

compound: C#Cc1cccc(Nc2ncnc3cc(OCCOC)c(OCCOC)cc23)c1 [erlotinib]; test: log2 fold change, soluble protein after heating vs DMSO (PISA); higher = thermal stabilisation; K562 cells, 10 uM, 30 min; active = over 0.2 and 3.5 SD of the protein, either way, in both replicates (recomputed)
Outline: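 Soluble protein was quantified by TMTpro 16plex LC-MS/MS after channel sums were equalised. It was obtained as the supernatant after 21,000xg for 90 min from pooled aliquots of K562 cells (2×10^6 cells/mL, 10 μM compound, 30 min) heated for 3 min across 48°C-58°C and extracted in PBS with 0.5% NP-40 at 4°C. Thermal stability values are relative to control samples and come from duplicates. They are given as log2 fold changes.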

UniProt O43405, sequence (O43405 whole entry, looked up): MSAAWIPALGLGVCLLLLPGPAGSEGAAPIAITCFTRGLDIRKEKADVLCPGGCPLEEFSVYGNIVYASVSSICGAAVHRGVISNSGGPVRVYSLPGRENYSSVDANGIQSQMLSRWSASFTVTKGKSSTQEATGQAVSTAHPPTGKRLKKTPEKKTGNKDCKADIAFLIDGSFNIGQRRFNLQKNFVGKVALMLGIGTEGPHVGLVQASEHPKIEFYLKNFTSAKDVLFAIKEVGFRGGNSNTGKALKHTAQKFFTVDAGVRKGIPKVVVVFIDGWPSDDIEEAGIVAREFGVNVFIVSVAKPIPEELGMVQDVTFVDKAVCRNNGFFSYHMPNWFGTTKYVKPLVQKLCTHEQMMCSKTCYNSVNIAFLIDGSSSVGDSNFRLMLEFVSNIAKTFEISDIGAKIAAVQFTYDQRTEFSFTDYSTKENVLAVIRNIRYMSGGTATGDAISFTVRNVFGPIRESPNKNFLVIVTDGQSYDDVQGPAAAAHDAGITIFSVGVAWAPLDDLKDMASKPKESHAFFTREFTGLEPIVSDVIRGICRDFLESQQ
UniProt Q53ET0, sequence (Q53ET0 whole entry, looked up): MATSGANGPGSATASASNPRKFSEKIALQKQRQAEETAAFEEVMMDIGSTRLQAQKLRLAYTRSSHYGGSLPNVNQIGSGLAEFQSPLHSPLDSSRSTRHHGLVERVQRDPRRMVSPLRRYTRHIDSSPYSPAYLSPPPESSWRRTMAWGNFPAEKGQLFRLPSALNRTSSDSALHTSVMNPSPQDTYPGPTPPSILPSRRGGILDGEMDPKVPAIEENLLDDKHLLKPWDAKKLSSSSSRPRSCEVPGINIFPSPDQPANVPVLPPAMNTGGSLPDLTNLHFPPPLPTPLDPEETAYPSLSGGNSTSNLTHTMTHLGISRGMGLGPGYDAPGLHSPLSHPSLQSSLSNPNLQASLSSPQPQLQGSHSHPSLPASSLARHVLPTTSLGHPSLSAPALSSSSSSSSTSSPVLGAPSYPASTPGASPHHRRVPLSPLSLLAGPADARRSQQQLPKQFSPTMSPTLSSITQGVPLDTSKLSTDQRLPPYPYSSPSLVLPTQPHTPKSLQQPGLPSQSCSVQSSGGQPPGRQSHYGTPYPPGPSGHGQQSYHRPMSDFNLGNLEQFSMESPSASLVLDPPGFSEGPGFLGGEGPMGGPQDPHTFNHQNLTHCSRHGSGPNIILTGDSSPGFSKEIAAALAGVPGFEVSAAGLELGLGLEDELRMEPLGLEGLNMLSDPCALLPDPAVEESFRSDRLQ
UniProt P46108, sequence (P46108 whole entry, looked up): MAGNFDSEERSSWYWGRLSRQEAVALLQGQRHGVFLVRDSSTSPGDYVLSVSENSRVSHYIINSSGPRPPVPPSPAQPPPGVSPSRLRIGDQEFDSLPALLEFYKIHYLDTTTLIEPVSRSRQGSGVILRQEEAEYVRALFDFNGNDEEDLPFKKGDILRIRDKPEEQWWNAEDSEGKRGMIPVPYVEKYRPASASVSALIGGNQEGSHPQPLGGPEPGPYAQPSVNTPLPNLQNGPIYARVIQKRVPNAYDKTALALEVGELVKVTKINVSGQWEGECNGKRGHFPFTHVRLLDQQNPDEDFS
UniProt O14578, sequence (O14578 whole entry, looked up): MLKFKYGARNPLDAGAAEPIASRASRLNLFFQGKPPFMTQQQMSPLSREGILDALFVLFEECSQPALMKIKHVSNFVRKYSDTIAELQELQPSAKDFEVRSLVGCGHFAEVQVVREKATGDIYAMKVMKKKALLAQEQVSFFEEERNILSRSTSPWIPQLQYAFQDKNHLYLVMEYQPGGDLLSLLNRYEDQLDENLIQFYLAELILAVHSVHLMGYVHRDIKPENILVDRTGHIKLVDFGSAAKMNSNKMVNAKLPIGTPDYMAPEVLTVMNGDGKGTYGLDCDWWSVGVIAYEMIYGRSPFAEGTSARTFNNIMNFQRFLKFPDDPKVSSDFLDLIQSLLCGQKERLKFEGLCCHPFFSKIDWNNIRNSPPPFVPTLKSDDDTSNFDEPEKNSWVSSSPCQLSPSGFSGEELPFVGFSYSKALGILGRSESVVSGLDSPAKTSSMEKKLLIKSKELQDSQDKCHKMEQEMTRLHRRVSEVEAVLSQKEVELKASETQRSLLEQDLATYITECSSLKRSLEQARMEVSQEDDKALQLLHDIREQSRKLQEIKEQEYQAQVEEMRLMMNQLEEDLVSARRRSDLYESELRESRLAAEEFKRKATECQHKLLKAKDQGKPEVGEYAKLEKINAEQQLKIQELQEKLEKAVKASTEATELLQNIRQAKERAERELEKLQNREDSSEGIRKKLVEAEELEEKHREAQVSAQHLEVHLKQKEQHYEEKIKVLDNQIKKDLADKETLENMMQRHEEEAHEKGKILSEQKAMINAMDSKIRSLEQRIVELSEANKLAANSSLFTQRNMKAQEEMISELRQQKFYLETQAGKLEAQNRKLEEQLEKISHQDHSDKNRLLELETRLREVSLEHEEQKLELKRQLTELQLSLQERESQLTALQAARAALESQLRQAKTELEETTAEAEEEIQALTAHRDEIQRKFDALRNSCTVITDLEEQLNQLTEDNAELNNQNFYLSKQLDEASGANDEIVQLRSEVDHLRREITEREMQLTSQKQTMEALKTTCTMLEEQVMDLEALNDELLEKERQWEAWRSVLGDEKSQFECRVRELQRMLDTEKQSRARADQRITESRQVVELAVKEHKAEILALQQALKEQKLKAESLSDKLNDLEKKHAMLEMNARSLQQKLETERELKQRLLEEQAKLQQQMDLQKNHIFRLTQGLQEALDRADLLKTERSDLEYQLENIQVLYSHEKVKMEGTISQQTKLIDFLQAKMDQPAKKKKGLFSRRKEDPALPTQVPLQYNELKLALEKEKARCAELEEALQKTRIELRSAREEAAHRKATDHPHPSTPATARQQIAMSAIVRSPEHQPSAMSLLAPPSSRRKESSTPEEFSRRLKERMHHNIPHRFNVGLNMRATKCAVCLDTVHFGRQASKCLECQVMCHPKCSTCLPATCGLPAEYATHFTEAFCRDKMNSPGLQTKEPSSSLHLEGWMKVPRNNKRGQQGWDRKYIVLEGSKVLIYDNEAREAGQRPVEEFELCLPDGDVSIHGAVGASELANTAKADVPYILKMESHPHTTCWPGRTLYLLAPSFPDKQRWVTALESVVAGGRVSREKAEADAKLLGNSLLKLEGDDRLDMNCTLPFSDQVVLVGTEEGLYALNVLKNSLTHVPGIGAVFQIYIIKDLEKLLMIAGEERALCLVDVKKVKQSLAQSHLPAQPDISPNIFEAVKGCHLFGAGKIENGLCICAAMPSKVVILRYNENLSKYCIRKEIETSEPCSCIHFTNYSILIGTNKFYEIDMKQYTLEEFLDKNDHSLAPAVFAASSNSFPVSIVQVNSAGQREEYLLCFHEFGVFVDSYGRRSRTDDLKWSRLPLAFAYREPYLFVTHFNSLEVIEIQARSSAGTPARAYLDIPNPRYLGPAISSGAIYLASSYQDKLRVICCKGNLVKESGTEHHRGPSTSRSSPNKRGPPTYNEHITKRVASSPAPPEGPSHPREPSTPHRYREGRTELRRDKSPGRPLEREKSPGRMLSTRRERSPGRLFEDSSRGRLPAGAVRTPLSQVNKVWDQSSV
UniProt P51790, sequence (P51790 whole entry, looked up): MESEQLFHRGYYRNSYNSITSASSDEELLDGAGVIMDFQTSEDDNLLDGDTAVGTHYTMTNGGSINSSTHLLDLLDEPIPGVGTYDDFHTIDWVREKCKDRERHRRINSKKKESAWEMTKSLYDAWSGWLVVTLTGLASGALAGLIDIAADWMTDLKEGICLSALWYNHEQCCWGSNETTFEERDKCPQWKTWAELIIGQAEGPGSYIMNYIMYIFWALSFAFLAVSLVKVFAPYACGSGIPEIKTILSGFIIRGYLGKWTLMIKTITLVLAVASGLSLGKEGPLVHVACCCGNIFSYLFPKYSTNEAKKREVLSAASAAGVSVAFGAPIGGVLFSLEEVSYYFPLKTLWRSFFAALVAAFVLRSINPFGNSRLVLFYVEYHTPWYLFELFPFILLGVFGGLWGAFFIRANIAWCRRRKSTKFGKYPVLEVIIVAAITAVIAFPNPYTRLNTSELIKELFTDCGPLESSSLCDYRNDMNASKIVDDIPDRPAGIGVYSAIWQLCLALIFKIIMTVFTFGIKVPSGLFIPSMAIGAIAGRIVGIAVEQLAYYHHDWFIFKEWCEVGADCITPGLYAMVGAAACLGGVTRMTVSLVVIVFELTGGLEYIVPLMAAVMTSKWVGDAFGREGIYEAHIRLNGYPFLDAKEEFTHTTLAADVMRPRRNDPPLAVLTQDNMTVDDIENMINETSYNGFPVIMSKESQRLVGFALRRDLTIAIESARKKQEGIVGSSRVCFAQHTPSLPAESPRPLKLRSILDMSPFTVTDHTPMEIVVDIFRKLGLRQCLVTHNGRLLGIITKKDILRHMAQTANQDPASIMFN
UniProt P08174, sequence (P08174 whole entry, looked up): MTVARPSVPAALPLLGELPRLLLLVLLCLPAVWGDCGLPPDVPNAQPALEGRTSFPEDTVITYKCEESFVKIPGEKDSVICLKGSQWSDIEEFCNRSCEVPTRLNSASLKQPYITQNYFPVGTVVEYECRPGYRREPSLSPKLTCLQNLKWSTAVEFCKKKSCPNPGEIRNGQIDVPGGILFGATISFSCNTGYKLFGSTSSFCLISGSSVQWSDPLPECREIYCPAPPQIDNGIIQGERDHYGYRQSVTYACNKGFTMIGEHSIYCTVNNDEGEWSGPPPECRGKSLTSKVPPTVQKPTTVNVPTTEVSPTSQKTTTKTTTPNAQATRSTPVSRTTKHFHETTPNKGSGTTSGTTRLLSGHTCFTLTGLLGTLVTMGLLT
UniProt Q16740, sequence (Q16740 whole entry, looked up): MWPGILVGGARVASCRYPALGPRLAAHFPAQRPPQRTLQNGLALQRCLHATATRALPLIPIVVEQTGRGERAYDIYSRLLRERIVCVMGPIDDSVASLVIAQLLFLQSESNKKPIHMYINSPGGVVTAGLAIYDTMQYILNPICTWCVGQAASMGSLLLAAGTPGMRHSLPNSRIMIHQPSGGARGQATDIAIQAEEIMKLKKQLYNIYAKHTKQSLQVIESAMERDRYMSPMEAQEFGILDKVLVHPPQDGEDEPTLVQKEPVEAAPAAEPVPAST

log2 fold change, inactive:
CDC37L1 (UniProt Q7L3B6) -0.069
CCNB1 (UniProt P14635) 0.012
CIT isoform 4 (UniProt O14578) -0.015
CALCOCO2 isoform 4 (UniProt Q13137) -0.081
CLCN3 isoform 2 (UniProt P51790) 0.008
CHCHD2 (UniProt Q9Y6H1) -0.083
CCNH (UniProt P51946) -0.022
CRK (UniProt P46108) -0.022
CHCHD1 (UniProt Q96BP2) -0.034
CALB1 (UniProt P05937) -0.011
CDK6 (UniProt Q00534) -0.035
COASY isoform 2 (UniProt Q13057) -0.022
CHD3 isoform 3 (UniProt Q12873) -0.052
CHCHD4 isoform 2 (UniProt Q8N4Q1) -0.071
CASP3 (UniProt P42574) -0.014
CSNK2B (UniProt P67870) -0.021
CSTF3 (UniProt Q12996) -0.038
C4orf33 (UniProt Q8N1A6) -0.026
COCH (UniProt O43405) -0.083
CD53 (UniProt P19397) 0.041
CD55 isoform 7 (UniProt P08174) -0.065
CLASP2 isoform 3 (UniProt O75122) 0.014
CDC26 (UniProt Q8NHZ8) -0.096
CRTC2 (UniProt Q53ET0) 0.194
C1D (UniProt Q13901) 0.022
COA6 isoform 2 (UniProt Q5JTJ3) 0.012
CRKL (UniProt P46109) -0.012
CPT1A (UniProt P50416) -0.008
CCAR2 isoform 2 (UniProt Q8N163) 0.027
CIR1 (UniProt Q86X95) -0.008
CTBS (UniProt Q01459) 0.037
CLUH, A0A494C0R8 -0.008
CAD (UniProt P27708) -0.083
CLPP (UniProt Q16740) -0.025
CD63 (UniProt P08962) 0.01
COPS4 (UniProt Q9BT78) -0.002
